The source of these data is PubChem BioAssay (Tox21).

Where “and” joins values, the source holds several entries; their conditions need not be identical. Equal values may be shown once. Results filed as inconclusive are left out. Entries that show only a call come without a potency. Calls of active or inactive are those of the source. Calls come from the whole dose curve; as a rule, active = well fitted cell-killing curve with a large enough effect in the repeat runs; inconclusive = weak or mixed curves, or effect the other way; inactive = no such curve, though single readings can be large or run the other way.
Potency is the fitted concentration of half-maximal effect.

One test can be described thus: qHTS assay to identify small molecule antagonists of the glucocorticoid receptor (GR) signaling pathway - cell viability counter screen (AID 720693). Note: nearly all actives have a fitted effect of over 55% in size. The settings on record: GR-bla HeLa viability, CellTiter-Glo luminescence, 18 h, with 5 nM dexamethasone present; series mostly up to 58.5 µM. In general terms: In qHTS, concentration-response curves come from the screen itself.
As to `CC(COC(=O)c1ccccc1)OC(=O)c1ccccc1` (configuration not stated), the Potency result was “inactive”.

Take `O=C(Oc1ccccc1)c1cccc(C(=O)Oc2ccccc2)c1`: the Potency result was “inactive”.

As for `Brc1ccccc1-c1ccccc1`, the Potency entry is “inactive”.

Regarding `CNC(=S)NN`, the Potency entry was “inactive”.

For the compound `CCCCCCCOC(=O)c1ccc(O)cc1`, the Potency is 49 µM (active).

For the compound `O=C(Nc1ccc(Cl)cc1)Nc1ccc(Cl)c(C(F)(F)F)c1`, the Potency is 21.3 µM (active).

Take `O=C1OC(OC(=O)c2cccnc2Nc2cccc(C(F)(F)F)c2)c2ccccc21` (configuration not stated): the Potency entry is “inactive”.

As for `CCCCCCCC/C=C\CCCCCCCC(=O)NCc1ccc(O)c(OC)c1`, the Potency was 21.3 µM (active).

As to `O=Cc1ccc(F)cc1`, the Potency entry was “inactive”.

Turning to `Cc1ccc(N)cc1O`, the Potency entry was “inactive”.

As to `Nc1ncnc2c1ncn2[C@@H]1O[C@H](COP(=O)(O)O)[C@@H](O)[C@H]1O`, the Potency result is “inactive”.

With `C/C=C/C=N/NC(=O)c1ccncc1`, the Potency result is “inactive”.

For `CCCCC(CC)COC(=O)c1ccc(O)cc1` (configuration not stated), the Potency was 43.5 µM (active).

For `SCCCCCCCCS`, the Potency entry is “inactive”.

With `CC1=C(/C=C/C(C)=C/C=C/C(C)=C/C(=O)Nc2ccc(O)cc2)C(C)(C)CCC1`, the Potency is 44.8 µM (active).

`CCCCCCCCCCCCCOP(=O)(O)O`: the Potency result was “inactive”.

Take `CCC(C)(C)c1cc(O)c(C(C)(C)CC)cc1O`: the Potency entry was “inactive”.

`CCCCCCCCCCCCCC[n+]1ccccc1`: the Potency is 13.8 µM (active).

Consider `Clc1ccccc1CN1CCc2sccc2C1`, for which the Potency result is “inactive”.

As for `CC(C)(C)CC(C)(C)c1ccccc1O`, the Potency was 34.9 µM (active).

Turning to `Cc1oc(-c2ccccc2)nc1CCOc1ccc(C[C@H](Nc2ccccc2C(=O)c2ccccc2)C(=O)O)cc1`, the Potency is 38.9 µM (active).

For the compound `Cc1nc(Nc2ncc(C(=O)Nc3c(C)cccc3Cl)s2)cc(N2CCN(CCO)CC2)n1`, the Potency entry is “inactive”.

Consider `O=C(O)CC(=O)O`, for which the Potency entry is “inactive”.

For `C=C(C)C(=O)OCCC[Si](Cl)(Cl)Cl`, the Potency entry was “inactive”.

For the compound `CCCCCCCCCCCCCCNCCO`, the Potency result was “inactive”.

In the case of `O=C1OC(=O)c2cccc3cccc1c23`, the Potency entry is “inactive”.

For the compound `c1cc2c3c(c1)ccc1cccc(c13)C2`, the Potency result is “inactive”.

Take `Cc1cc2c(C(C)C)c(O)c(O)c(C=O)c2c(O)c1-c1c(C)cc2c(C(C)C)c(O)c(O)c(C=O)c2c1O`: the Potency is 9.52 µM (active).

As for `Cc1cccc(C)c1NC(=O)CN1CCN(CCCC(c2ccc(F)cc2)c2ccc(F)cc2)CC1`, the Potency result was “inactive”.

For `CCCCCCCCCC(=O)N(C)C`, the Potency result is “inactive”.

Turning to `CSc1c(Cl)c(Cl)c(Cl)c(Cl)c1Cl`, the Potency result is “inactive”.

Consider `C[C@H]1O[C@@H](O[C@H]2[C@@H](O)C[C@H](O[C@H]3[C@@H](O)C[C@H](O[C@H]4CC[C@@]5(C)[C@H](CC[C@@H]6[C@@H]5C[C@@H](O)[C@]5(C)[C@@H](C7=CC(=O)OC7)CC[C@]65O)C4)O[C@@H]3C)O[C@@H]2C)C[C@H](O)[C@@H]1O`, for which the Potency is 535 nM (active) and 97.8 nM (active) and 193 nM (active).

As for `NCCCCCCNCCCCCCN`, the Potency result was “inactive”.

Consider `Clc1ccc(C(Cn2ccnc2)OCc2c(Cl)cccc2Cl)c(Cl)c1` (configuration not stated), for which the Potency result was “inactive”.

In the case of `S=C(SSSSSSC(=S)N1CCCCC1)N1CCCCC1`, the Potency entry is “inactive”.

Turning to `Oc1ccc(-c2ccc(O)cc2)cc1`, the Potency entry was “inactive”.

A further test is described as follows: qHTS assay for identifying genotoxic compounds that show differential cytotoxicity against isogenic chicken DT40 cell lines with known DNA damage response pathways - wild type cell line (AID 743012). Note: nearly all actives have a fitted effect of over 60% in size. The settings on record: DT40 wild type chicken cells viability, CellTiter-Glo, 40 h; series mostly up to 68.4 µM. A digest of the protocol: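 Parental DNA repair-proficient DT40 cells, 300 per well, were pre-incubated ~0.5 h at 37 C/5% CO2, pin-dosed with compounds in DMSO, then incubated 40 h. Viability was read as CellTiter-Glo luminescence after 30 min at room temperature.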
`CCCCCCCC/C=C\CCCCCCCC(=O)NCc1ccc(O)c(OC)c1`: the Potency was 13.3 µM (active).

For `Nc1ncnc2c1ncn2[C@@H]1O[C@H](COP(=O)(O)O)[C@@H](O)[C@H]1O`, the Potency result is “inactive”.

Take `SCCCCCCCCS`: the Potency was 68.6 µM (active).

For `c1cc2c3c(c1)ccc1cccc(c13)C2`, the Potency entry was “inactive”.

As for `CSc1c(Cl)c(Cl)c(Cl)c(Cl)c1Cl`, the Potency entry was “inactive”.

Another test can be described thus: qHTS assay for identifying genotoxic compounds that show differential cytotoxicity against isogenic chicken DT40 cell lines with known DNA damage response pathways - Rev3 mutant cell line (AID 743014). Note: nearly all actives have a fitted effect of over 55% in size. The settings on record: chicken DT40 Rev3-/- viability, CellTiter-Glo, 40 h; series mostly up to 68.4 µM.
With `CC(COC(=O)c1ccccc1)OC(=O)c1ccccc1` (configuration not stated), the Potency result was “inactive”.

As for `O=C(Oc1ccccc1)c1cccc(C(=O)Oc2ccccc2)c1`, the Potency is 72.3 µM (active).

For `Brc1ccccc1-c1ccccc1`, the Potency is 41 µM (active).

`CNC(=S)NN`: the Potency is 7.7 µM (active).

`CCCCCCCOC(=O)c1ccc(O)cc1`: the Potency was 43.3 µM (active).

For the compound `O=C(Nc1ccc(Cl)cc1)Nc1ccc(Cl)c(C(F)(F)F)c1`, the Potency is 5.31 µM (active).

As to `O=C1OC(OC(=O)c2cccnc2Nc2cccc(C(F)(F)F)c2)c2ccccc21` (configuration not stated), the Potency result was “inactive”.

Take `O=Cc1ccc(F)cc1`: the Potency is 19.3 µM (active).

For `Cc1ccc(N)cc1O`, the Potency is 56.1 µM (active).

`C/C=C/C=N/NC(=O)c1ccncc1`: the Potency result was “inactive”.

Consider `CCCCC(CC)COC(=O)c1ccc(O)cc1` (configuration not stated), for which the Potency is 43.1 µM (active) and 48.6 µM (active).

As for `CC1=C(/C=C/C(C)=C/C=C/C(C)=C/C(=O)Nc2ccc(O)cc2)C(C)(C)CCC1`, the Potency is 13.3 µM (active) and 9.94 µM (active).

In the case of `CCCCCCCCCCCCCOP(=O)(O)O`, the Potency result was “inactive”.

As for `CCC(C)(C)c1cc(O)c(C(C)(C)CC)cc1O`, the Potency was 21.7 µM (active).

Turning to `CCCCCCCCCCCCCC[n+]1ccccc1`, the Potency was 0.077 µM (active).

For `Clc1ccccc1CN1CCc2sccc2C1`, the Potency is 21.1 µM (active).

`CC(C)(C)CC(C)(C)c1ccccc1O`: the Potency was 24.5 µM (active).

Consider `Cc1oc(-c2ccccc2)nc1CCOc1ccc(C[C@H](Nc2ccccc2C(=O)c2ccccc2)C(=O)O)cc1`, for which the Potency was 61.1 µM (active).

In the case of `Cc1nc(Nc2ncc(C(=O)Nc3c(C)cccc3Cl)s2)cc(N2CCN(CCO)CC2)n1`, the Potency is 9.44 µM (active).

Turning to `O=C(O)CC(=O)O`, the Potency result is “inactive”.

`C=C(C)C(=O)OCCC[Si](Cl)(Cl)Cl`: the Potency entry was “inactive”.

As to `CCCCCCCCCCCCCCNCCO`, the Potency is 21.1 µM (active).

In the case of `O=C1OC(=O)c2cccc3cccc1c23`, the Potency was 15.5 µM (active).

Turning to `Cc1cc2c(C(C)C)c(O)c(O)c(C=O)c2c(O)c1-c1c(C)cc2c(C(C)C)c(O)c(O)c(C=O)c2c1O`, the Potency is 13.3 µM (active).

Take `Cc1cccc(C)c1NC(=O)CN1CCN(CCCC(c2ccc(F)cc2)c2ccc(F)cc2)CC1`: the Potency is 5.69 µM (active).

As to `CCCCCCCCCC(=O)N(C)C`, the Potency result was “inactive”.

In the case of `C[C@H]1O[C@@H](O[C@H]2[C@@H](O)C[C@H](O[C@H]3[C@@H](O)C[C@H](O[C@H]4CC[C@@]5(C)[C@H](CC[C@@H]6[C@@H]5C[C@@H](O)[C@]5(C)[C@@H](C7=CC(=O)OC7)CC[C@]65O)C4)O[C@@H]3C)O[C@@H]2C)C[C@H](O)[C@@H]1O`, the Potency is 596 nM (active) and 172 nM (active) and 428 nM (active).

With `NCCCCCCNCCCCCCN`, the Potency is 6.75 µM (active).

On to `Clc1ccc(C(Cn2ccnc2)OCc2c(Cl)cccc2Cl)c(Cl)c1` (configuration not stated), for which the Potency is 12.7 µM (active).

Regarding `S=C(SSSSSSC(=S)N1CCCCC1)N1CCCCC1`, the Potency is 0.425 µM (active).

With `Oc1ccc(-c2ccc(O)cc2)cc1`, the Potency is 17.3 µM (active).
